Measured values published in PubChem BioAssay (NCI).
This is part of a sample that, as a whole, favours compounds with a hit. Of some 79,000 tested, about 15% had one in any assay. Unmarked numbers belong to inactive results. Activity calls are given as the source filed them. No stated cut-off is given here; in the data, active means growth inhibition above about 70%; inactive means the rest.

Experiments:
[1] = NCI Yeast Anticancer Drug Screen. Data for the rad50 strain (AID 155);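 further: 0% = growth of vehicle-only cultures of the same strain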; details: S. cerevisiae rad50 strain growth inhibition, stronger effect = higher value
Procedure, shortened: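 Genetically altered yeast (DNA repair pathway); compound treatment; growth inhibition vs vehicle ctrl.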

[2] = NCI Yeast Anticancer Drug Screen. Data for the mec2-1 strain (AID 157); details: S. cerevisiae mec2-1 strain, stronger effect = higher value
Procedure, shortened: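 Each compound was tested on mec2-1 yeast, a strain altered in DNA damage repair or cell cycle control. Growth inhibition is reported relative to vehicle.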

[3] = NCI Yeast Anticancer Drug Screen. Data for the sgs1 mgt1 strain (AID 161);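 further: 0% = growth of cultures given vehicle only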; details: S. cerevisiae sgs1 mgt1 strain, stronger effect = higher value
Procedure, shortened: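 Test agents were incubated with a DNA-repair-mutant yeast strain. Growth was then read and compared against vehicle-treated controls.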

[4] = NCI Yeast Anticancer Drug Screen. Data for the cln2 rad14 strain (AID 165);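 further: 0% = growth equal to vehicle treated cultures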; details: S. cerevisiae cln2 rad14 strain, stronger effect = higher value
Procedure, shortened: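 Test compounds were added to cln2 rad14 yeast cultures; inhibition of growth was then determined by comparison with vehicle treatment.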

[5] = NCI Yeast Anticancer Drug Screen. Data for the bub3 strain (AID 167); details: S. cerevisiae bub3 mutant strain, stronger effect = higher value
Procedure, shortened: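 Yeast carrying a defined mutation is treated with each compound, and growth is compared with that of vehicle-exposed cells to give inhibition.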

[6] = NCI Yeast Anticancer Drug Screen. Data for the mlh1 rad18 strain (AID 175); details: S. cerevisiae mlh1 rad18 strain growth inhibition, stronger effect = higher value
Procedure, shortened: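 Inhibition values reflect reduced growth of mutant yeast versus vehicle-treated controls following compound exposure; the mutations affect DNA damage repair.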

[7] = at 5.0 µM (retest, dose inferred, filed as 0.5)
[8] = at 50.0 µM (retest, dose inferred, filed as 5.0)

| SMILES | growth inhibition [1, 7] | growth inhibition [1, 8] | growth inhibition ([1]; at 50.0 µM) | growth inhibition [2, 7] | growth inhibition [2, 8] | growth inhibition ([2]; at 50.0 µM) | growth inhibition [3, 7] | growth inhibition [3, 8] | growth inhibition ([3]; at 50.0 µM) | growth inhibition [4, 7] | growth inhibition [4, 8] | growth inhibition ([4]; at 50.0 µM) | growth inhibition [5, 7] | growth inhibition [5, 8] | growth inhibition ([5]; at 50.0 µM) | growth inhibition [6, 7] | growth inhibition [6, 8] | growth inhibition ([6]; at 50.0 µM) |
| --- | --- | --- | --- | --- | --- | --- | --- | --- | --- | --- | --- | --- | --- | --- | --- | --- | --- | --- |
| Nc1c(Cl)nc(C(F)(F)F)nc1NCc1ccccc1 | 60% | 99% (active) | 39.7% | 99% (active) | 99% (active) | 8.25% | 97% (active) | 99% (active) | 1.45% | 99% (active) | 99% (active) | -48.1% | 99% (active) | 99% (active) | 23.7% | 91% (active) | 99% (active) | 5.35% |
| C/C(=N/O)c1ccc2c(c1)C(=NO)c1cc(/C(C)=N/O)ccc1-2 | 19% | 98% (active) | 89.9% (active) | -10% | 99% (active) | 94.7% (active) | 10% | 99% (active) | 94.2% (active) | 14% | 99% (active) | 93.7% (active) | 21% | 98% (active) | 93.5% (active) | 1% | 98% (active) | 91% (active) |
| CCN(CC)CCC(=O)c1ccc2c3c(n(C)c2c1)CCCC3 | 0% | 9% | 95.8% (active) | 0% | 9% | 25.2% | -4% | 26% | 83.8% (active) | -5% | 22% | 5.85% | -5% | 42% | 96.3% (active) | 3% | 21% | 78.7% (active) |
| c1c[n+](CCC2CCCCC2)ccn1 | -15% | 6% | 89% (active) | -14% | -23% | 97% (active) | -33% | -21% | 94.3% (active) | -26% | 10% | 73.1% (active) | -6% | 28% | 63.7% | -28% | 3% | 69.5% |
| CC(=O)OCC1OC(n2c(O)c(N=NC(N)=S)c3ccc([N+](=O)[O-])cc32)C(OC(C)=O)C1OC(C)=O (configuration not stated) | 12% | 95% (active) | 96.5% (active) | 5% | 47% | 34.6% | -9% | 72% (active) | 71.5% (active) | -33% | 23% | -1.15% | 6% | 34% | 53.3% | -1% | 68% | 61.3% |
| CC1=C(C(=S)Nc2ccc(Cl)c(C(=O)OC(C)C)c2)SCCO1 | 27% | 71% (active) | 89.6% (active) | 19% | 54% | 90.2% (active) | 27% | 90% (active) | 91.5% (active) | 25% | 64% | 47.4% | 26% | 95% (active) | 87.1% (active) | 21% | 50% | 63.8% |
| OCc1c2c(cc3c1CC1(C3)Cc3cc4c(c(CO)c3C1)CCC4)CCC2 | 30% | 94% (active) | 8.5% | 19% | 97% (active) | 24.3% | 22% | 98% (active) | 27.1% | 10% | 97% (active) | 46.4% | 18% | 97% (active) | 52.8% | 27% | 94% (active) | 27.4% |
| CCOC(=O)Cn1c(=O)c2nc(SC)sc2n(-c2ccc(C)cc2)c1=S | -3% | -1% | -4.9% | -1% | -10% | -6.25% | 0% | 6% | 27.1% | 14% | 17% | 34% | 1% | 9% | -10.4% | 2% | 12% | -19% |
| CC(c1ccccc1)c1cc(C(C)(C)C)ccc1O (configuration not stated) | -4% | 99% (active) | 99.6% (active) | -25% | 100% (active) | 99.8% (active) | -2% | 71% (active) | 99.7% (active) | -12% | 100% (active) | 99.3% (active) | -8% | 99% (active) | 99.4% (active) | -19% | 99% (active) | 99.3% (active) |
| O=c1c(Cl)cc2nc3ccccc3sc-2c1Cl | 21% | 72% (active) | 84% (active) | 42% | 84% (active) | 6.5% | 33% | 79% (active) | 83.8% (active) | 1% | 54% | -0.05% | 38% | 85% (active) | 80.5% (active) | 55% | 87% (active) | 83% (active) |
| Cc1ccc(S(=O)(=O)N/N=c2\c(C)c(C3=NS(=O)(=O)c4cc(S(N)(=O)=O)c(Cl)cc4N3)oc3c(Cl)cc(Cl)cc23)cc1 | 40% | 63% | 77.9% (active) | 32% | 55% | 47% | 28% | 59% | 56.5% | 33% | 60% | 65.9% | 33% | 73% (active) | 60.5% | 44% | 69% | 59.2% |
| O=C1CCC(Cc2ccc(Br)cc2)C(=O)N1 (configuration not stated) | -4% | 7% | -11.7% | -4% | 1% | 7.2% | 19% | 96% (active) | 93.7% (active) | -3% | 3% | -77.2% | -6% | -1% | -54% | -6% | 5% | -2.1% |
| CCOC(=O)C(=Cc1ccc(C(=O)OC)cc1)C(=O)OCC | 10% | 58% | 82.2% (active) | 11% | 86% (active) | 75.2% (active) | -2% | 63% | 75.3% (active) | 38% | 80% (active) | 69.5% | 12% | 93% (active) | 77.2% (active) | 14% | 88% (active) | 62.8% |
| Oc1ccc(SCc2cc(O)ccc2O)cc1 | 9% | 93% (active) | 86% (active) | 8% | 73% (active) | 91.2% (active) | -17% | 48% | 84.5% (active) | -13% | 69% | 66% | -26% | 73% (active) | 86.7% (active) | 10% | 86% (active) | 82.1% (active) |
| CCCCCCCCN(CCCCCCCC)CC(O)c1cc(-c2ccc(OC)cc2)nc2cc(Cl)ccc12 (configuration not stated) | -2% | 81% (active) | 42.5% | 8% | 86% (active) | 92.5% (active) | 17% | 85% (active) | 48.6% | 8% | 76% (active) | 84% (active) | 12% | 85% (active) | 75.7% (active) | 7% | 84% (active) | 89% (active) |
| O=C(C(Cl)Cl)N(O)c1ccccc1OCc1ccccc1 | 10% | 52% | 72.2% (active) | 9% | 73% (active) | 41.9% | 8% | 94% (active) | 90% (active) | 6% | 27% | 34.4% | 2% | 67% | 62.4% | 56% | 95% (active) | 89% (active) |
| Cc1[nH]c2ccccc2c1C1=CC2(C)Nc3ccccc3C2C(C)(C)C1 (configuration not stated) | -4% | 26% | 90.2% (active) | 2% | -1% | 93.8% (active) | -4% | 23% | 92.3% (active) | 2% | -4% | 93.5% (active) | 10% | 79% (active) | 94.8% (active) | -1% | 28% | 94.7% (active) |
| O=C1OC(=O)c2ccc(S)c3cccc1c23 | -35% | 95% (active) | 81.8% (active) | -25% | 85% (active) | 61.2% | -53% | 86% (active) | 38.6% | -42% | 68% | 36.7% | -32% | 90% (active) | 88.8% (active) | -80% | 95% (active) | 76% (active) |
| CC1(c2cccs2)C(C#N)(C#N)C1(C#N)C#N | 17% | 42% | 92.8% (active) | 9% | 44% | 95.8% (active) | 17% | 39% | 96% (active) | -5% | 30% | 98.4% (active) | -4% | 36% | 95.5% (active) | 9% | 47% | 98.5% (active) |
